Hit rate of the full screen: of about 300,000 compounds, about 3,600 (1.2%) were called active. Rule as the data show it: active = activation above about 30% (passing the limit was not always enough); inconclusive = no clear call, values can overlap the other calls. Many of the other results were omitted from the sample, so actives are more common in it than they were.
Assay: activation of beta-catenin signaling reporter – cell-based, plate reader, single point, primary screen (AID 743398);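 also: 0% = neutral control wells and 100% = positive control wells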
Details: Wnt/beta-catenin reporter cell assay, activator, at 9.35 µM, hits give high values

SMILES | activation
Cc1cccc2c1N(CC(=O)OC(C)C)C(=O)C2=O | -1.39% (inactive)
CC(C)c1cccc(-c2csc(C(O)c3ccccc3)n2)c1 (stereo not given) | 1.98% (inactive)
CCCCCCCCN1C(=O)[C@@H](CC(=O)NCc2ccc(C)o2)C[C@@]2(C(=O)OC)C1=C[C@H](C(C)(C)C)O[C@@H]2C | -3.74% (inactive)
O=C(CN1CCN(S(=O)(=O)/C=C/c2ccccc2)CC1)Nc1ccc(N2CCOCC2)cc1 | -0.917% (inactive)
Nc1ccc(N=Nc2ccccc2Cl)c(N)n1 | 37.3% (active)
C#CCN([C@@H](C)C(=O)OCC)S(=O)(=O)c1ccc(Br)cc1F | -2.08% (inactive)
COc1ccc(C2=CN(Cc3ccccc3)C(c3ccc(OC)cc3)CC2=O)cc1 (stereo not given) | -3.3% (inactive)
O=C(/C=C/c1ccccc1)Nc1nnc(SCC(=O)c2ccc3ccccc3c2)s1 | -11.8% (inactive)
Cc1cccc(C(=O)C(O)(c2ccccc2)C2CCCCC2=O)c1 (stereo not given) | -5.91% (inactive)
O=C1Nc2ccccc2C1=NN=Cc1ccco1 | 0.126% (inactive)
CC(C)c1cc(C(=O)N(C)C2CCCN(Cc3ccccc3F)C2)n(C)n1 (stereo not given) | -4.84% (inactive)
Cc1ccc(Nc2ncnc3c2cnn3C)c(C)c1 | 0.858% (inactive)
Cc1ccc(OC(=O)c2c(C)nn(-c3ccccc3)c2C)cc1 | 57.6% (active)
c1ccc2c(c1)nnn2-c1ccncc1 | -1.47% (inactive)
CCc1ccccc1NC(=O)CSc1nnc(CCNC(=O)OC(C)(C)C)o1 | -2.11% (inactive)
Cc1c(C(=O)NCC2CCCO2)sc2nc(-c3ccccc3)cn12 (stereo not given) | 8.78% (inactive)
O=C(NC(=O)c1ccccc1)Nc1ccccc1O | 40.2% (active)
Cc1cc(/C=C2/SC(=O)N(CC(=O)N3CCCC3)C2=O)c(C)n1C | -1.52% (inactive)
O=C(c1ccc(CS(=O)Cc2ccccc2Cl)o1)N1CCN(c2ccccc2)CC1 (stereo not given) | -4.44% (inactive)
CC(=O)Nc1cnc(-c2ccc(O)cc2C)cn1 | -0.836% (inactive)
CCC(c1nnnn1-c1ccc2c(c1)OCCO2)N1CCN(c2ccc(C(F)(F)F)cn2)CC1 (stereo not given) | 0.0485% (inactive)
CS(=O)(=O)c1ccc(Cl)c(NC(=O)Nc2ccccc2)c1 | 1.45% (inactive)
CCOC(=O)[C@]12CCCC=C1N(CCC1=CCCCC1)C(=O)[C@H](CC(=O)NCCCCc1ccccc1)C2 | -3.03% (inactive)

SMILES | activation
COC(=O)Cc1[nH]n(-c2nc3ccccc3s2)c(=O)c1C(C)=Nc1ccc(OC)cc1 | -8.84% (inactive)
O=C1/C(=C/c2cccs2)CCC1C1CCCC1 (stereo not given) | 39.6% (active)
CCCCOCC1CN(CCCC)S(=O)(=O)c2c(Oc3ccc(F)cc3)cccc2O1 (stereo not given) | -5.54% (inactive)
CCc1cc(-c2nnn(CCC3COCCO3)c2CC)ccc1-c1cn(Cc2ccc3ccccc3c2)nn1 (stereo not given) | -3.93% (inactive)
CC1(C(=O)NCc2ccc3c(c2)OCO3)CCN1C(=O)Cc1cccc2ccccc12 (stereo not given) | 12.9% (inactive)
Cc1ccc(S(=O)(=O)N2CC3C(=O)C[C@@H](c4ccccc4Cl)N(S(=O)(=O)c4ccc(C)cc4)C3CC2c2ccccc2)cc1 (stereo not given in full) | -1.39% (inactive)
COc1ccc(OCCCn2cccc2/C=C2/C(=N)N3OC(C)=CC3=NC2=O)cc1 | 21% (inactive)
O=C(NCc1ccccc1)[C@H]1CCCN1C(=O)[C@@H]1CCCN1C(=O)c1ccc(Cl)cc1Cl | -5.01% (inactive)
Cn1cnnc1SCC(=O)Nc1ccc(N2CCOCC2)cc1 | -1.68% (inactive)
CCOc1cccc(/C=C/c2ccc3ccccc3n2)c1OC(C)=O | 7.85% (inactive)
CO[C@@H]1CN(C)C(=O)c2cc(NC(=O)Nc3cc(F)ccc3F)ccc2OC[C@H](C)N(C(=O)c2ccccn2)C[C@@H]1C | -7.29% (inactive)
O=C1Nc2ccccc2-n2nnnc2C1N1CCN(c2cccc(C(F)(F)F)n2)CC1 (stereo not given) | -4.31% (inactive)
O=C(CSc1nc2ccc([N+](=O)[O-])cc2[nH]1)c1ccc(Cl)cc1 | -2.13% (inactive)
Cc1cc(O)c(NC(=O)c2ccc(C)c([N+](=O)[O-])c2)cc1C | 4.77% (inactive)
COc1ccc2nc(-c3ccccn3)ccc2c1 | 1.79% (inactive)
Cn1nc(N)c2ncc(C(Cl)(Cl)Cl)nc21 | -2.14% (inactive)
COc1ccccc1N=Cc1c(O)c2ccccc2oc1=O | 59% (active)
Cn1c(-c2ccc(F)cc2)cc2onc(-c3ccccc3Cl)c2c1=O | 53.3% (active)
CCNc1nc(-c2cc3ccccc3o2)cs1 | 55.9% (active)
CCc1nc2c(OCCOc3ccccc3)cccn2c1N(C=O)Cc1ccc(OC)cc1 | -2.79% (inactive)
CSCCC(c1nnnn1Cc1ccccc1)N1CCN(C/C=C/c2ccccc2)CC1 (stereo not given) | -2.2% (inactive)
CCN(CCn1cccn1)Cc1cn[nH]c1-c1ccc(OC)cc1F | 33.5% (active)
